Experimental findings from PubChem BioAssay are described below.

SMILES strings stand for the structures. Activity calls are given as the source filed them.

The test system of test [1] is Plasmodium falciparum Sir2 (PF13_0152, Sir2A). The experiment in a line: pfSir2 binders on small-molecule microarrays, primary screen, biochemical, small-molecule microarray, 635 nm fluorescence (AID 1098).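 Further: score merges spot fluorescence intensity with its signal-to-noise ratio.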 As to conditions: small-molecule microarray binding, fluorescence 635 nm; higher = more signal.
The nature of test [2]: small-molecule microarray binders of probe aDKK1, primary screen, biochemical, biotinylated probe, 635/667 nm fluorescence (AID 1099).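 Further: score merges 667nm spot fluorescence with signal to noise across triplicate slides.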 As to conditions: higher = more signal.
Test [3] is described as follows: small-molecule microarray binders of probe aCHRDL2, primary screen, biochemical, biotinylated probe, 635/667 nm fluorescence (AID 1100). As to conditions: higher = more signal.
Test [4] can be described thus: splicing luciferase reporter signal modulators, primary screen, spliceosome inhibition project, cell-based, HEK293, splice +/- reporter (AID 1101).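 Further: HEK293 cells carrying a splicing-competent luciferase reporter gene; test concentration not given here.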 As to conditions: luminescence, 24 h, higher = more signal, called active from +8 up or from −8 down.
The target of test [5] is Fibroblast growth factor 10 (Homo sapiens) (UniProt O15520). The test is described as follows: FGF10 binders on small-molecule microarrays, primary screen, biochemical, small-molecule microarray, 635 nm fluorescence (AID 1102). As to conditions: FGF10 binding, fluorescence 635 nm, higher = more signal.
The test system of test [6] is glycogen synthase kinase-3 (GSK3A per assay name; protocol says GSK3B). The test is described as follows: GSK3 binders on small-molecule microarrays, primary screen, biochemical, small-molecule microarray, 635 nm fluorescence, GSK3A (AID 1103). Further: the record names both GSK3A and GSK3B. Particulars: small-molecule microarray binding, fluorescence 635 nm; higher = more signal.
The target of test [7] is Epidermal growth factor receptor (Homo sapiens) (UniProt P00533). The experiment in a line: EGFR binders on small-molecule microarrays, primary screen, biochemical, small-molecule microarray, 635 nm fluorescence (AID 1104).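 Further: score merges 667 nm emission intensity with spot signal to noise over triplicate slides.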 Particulars: EGFR binding, higher = more signal.
The target in test [8] is Follistatin-related protein 3 (Homo sapiens) (UniProt O95633). The experiment in a line: FSTL3 binders on small-molecule microarrays, primary screen, biochemical, small-molecule microarray, 635 nm fluorescence (AID 1105).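 Further: score merges emission near 667 nm and signal to noise per printed spot across three slides.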 As to conditions: FSTL3 binding, higher = more signal.
Test [9] has as its target Dickkopf-related protein 1 (Homo sapiens) (UniProt O94907). The experiment in a line: DKK1 binders on small-molecule microarrays, primary screen, biochemical, small-molecule microarray, 635 nm fluorescence scan (AID 1106).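 Further: score merges emission near 667 nm with signal to noise over three replicate slides.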 Particulars: DKK1 binding, higher = more signal.
Test [10] concerns Inhibin beta A chain (activin A). The test is described as follows: INHBA (activin A) binders on microarrays, primary screen, biochemical, small-molecule microarray, 635 nm fluorescence scan (AID 1107).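 Further: mouse activin A protein probed at 4.33 µg/mL on printed slides; score merges bound-protein fluorescence near 667 nm with spot signal-to-noise.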 Particulars: small-molecule microarray binding, higher = more signal.
Test [11] has as its system Human papillomavirus type 1a protein E7 (residues 44-93). The experiment in a line: HPV1a E7 fragment binders on microarrays, primary screen, biochemical, small-molecule microarray, residues 44-93, 635 nm fluorescence (AID 1108).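 Further: E7 fragment applied at 1 µg/mL in TBST for 1 h at 4 C; score combines spot fluorescence with its signal to noise ratio.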 As to conditions: small-molecule microarray binding, fluorescence 635 nm; higher = more signal.
The nature of test [12]: modulators of HCV replicon luciferase signal, primary screen, HCV replication inhibitor project, Huh7 cells, luciferase reporter (AID 1109).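 Further: huh7 hepatoma cells harbouring a luciferase neomycin HCV replicon reporter; luciferase luminescence as measure of HCV replicon replication; test concentration not given here.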 Particulars: 48 h, higher = more signal.
The target in test [13] is Left-right determination factor 2 (Homo sapiens) (UniProt O00292). The experiment in a line: LEFTY2 binders on small-molecule microarrays, primary screen, biochemical, small-molecule microarray, 635 nm fluorescence scan (AID 1110). As to conditions: LEFTY2 binding, higher = more signal.
Test [14] deals with Calmodulin-1 (Homo sapiens) (UniProt P0DP23). The experiment in a line: CALM1 binders on microarrays, EGTA buffer, profiling panel, biochemical, small-molecule microarray, Cy5-labelled CALM1 (AID 1111).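 Further: labelled calmodulin applied in Tris saline Tween buffer holding calcium plus EGTA and DTT.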 Particulars: Cy5-CALM1 binding fluorescence, higher = more signal.
Test [15] has the same target. The test is described as follows: calcium-bound CALM1 binders on microarrays, profiling panel, artefact control for SMM control-protein annotation, biochemical, small-molecule microarray, Cy5-labelled CALM1, plus calcium (AID 1112).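 Further: score merges spot fluorescence with signal to noise from triplicate slides.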 As to conditions: Cy5-CALM1 binding fluorescence, higher = more signal.
Test [16] is described as follows: small-molecule microarray binders of probe aWnt5a, primary screen, biochemical, biotinylated probe, 635/667 nm fluorescence (AID 1113).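 Further: score merges 667 nm fluorescence intensity with signal-to-noise per printed feature.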 As to conditions: higher = more signal.
Test [17] in a line: small-molecule microarray binders of probe aShh, primary screen, biochemical, biotinylated probe, 635/667 nm fluorescence (AID 1114).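 Further: probe is biotin-labelled aShh protein from a stem cell growth factor screen; measures binding of labelled protein to compounds printed on the slide; score merges feature fluorescence at 667 nm with signal-to-noise.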 Particulars: higher = more signal.
Test [18] in a line: small-molecule microarray binders of probe aNog, primary screen, biochemical, biotinylated probe, 635/667 nm fluorescence (AID 1115).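 Further: probe is biotinylated aNog protein used at 0.15 µg/mL for 1 h at 4 C; z-score combines 667 nm fluorescence of each spot with its signal to noise.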 Particulars: higher = more signal.
The target in test [19] is Torsin-1A-interacting protein 1 (Homo sapiens) (UniProt Q5JTV8). The experiment in a line: LAP1 binders from COS7 cell lysate, primary screen, small-molecule microarray, 635/667 nm fluorescence (AID 1116). As to conditions: COS7-hLAP1 lysate binding, 635 nm fluorescence, higher = more signal.
Test [20] concerns the target Alpha-bungarotoxin (Bungarus multicinctus) (UniProt P60615). The test is described as follows: alpha-bungarotoxin binders on microarray, profiling panel, artefact control for SMM control protein annotation, biochemical, small-molecule microarray, Alexa647 label, 635/667 nm fluorescence (AID 1117). As to conditions: alpha-BTX-A647 binding fluorescence, higher = more signal.

Chain of Follistatin-related protein 3 (Homo sapiens) (O95633 whole entry, looked up): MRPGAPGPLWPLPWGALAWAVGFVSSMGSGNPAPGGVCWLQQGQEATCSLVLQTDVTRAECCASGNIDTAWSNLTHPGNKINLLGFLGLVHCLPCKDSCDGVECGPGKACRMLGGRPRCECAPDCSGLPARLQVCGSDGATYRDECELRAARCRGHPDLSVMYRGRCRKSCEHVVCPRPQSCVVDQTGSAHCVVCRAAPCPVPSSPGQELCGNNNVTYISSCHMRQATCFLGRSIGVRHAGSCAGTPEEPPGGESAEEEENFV
Chain of Epidermal growth factor receptor (Homo sapiens) (P00533 whole entry, looked up): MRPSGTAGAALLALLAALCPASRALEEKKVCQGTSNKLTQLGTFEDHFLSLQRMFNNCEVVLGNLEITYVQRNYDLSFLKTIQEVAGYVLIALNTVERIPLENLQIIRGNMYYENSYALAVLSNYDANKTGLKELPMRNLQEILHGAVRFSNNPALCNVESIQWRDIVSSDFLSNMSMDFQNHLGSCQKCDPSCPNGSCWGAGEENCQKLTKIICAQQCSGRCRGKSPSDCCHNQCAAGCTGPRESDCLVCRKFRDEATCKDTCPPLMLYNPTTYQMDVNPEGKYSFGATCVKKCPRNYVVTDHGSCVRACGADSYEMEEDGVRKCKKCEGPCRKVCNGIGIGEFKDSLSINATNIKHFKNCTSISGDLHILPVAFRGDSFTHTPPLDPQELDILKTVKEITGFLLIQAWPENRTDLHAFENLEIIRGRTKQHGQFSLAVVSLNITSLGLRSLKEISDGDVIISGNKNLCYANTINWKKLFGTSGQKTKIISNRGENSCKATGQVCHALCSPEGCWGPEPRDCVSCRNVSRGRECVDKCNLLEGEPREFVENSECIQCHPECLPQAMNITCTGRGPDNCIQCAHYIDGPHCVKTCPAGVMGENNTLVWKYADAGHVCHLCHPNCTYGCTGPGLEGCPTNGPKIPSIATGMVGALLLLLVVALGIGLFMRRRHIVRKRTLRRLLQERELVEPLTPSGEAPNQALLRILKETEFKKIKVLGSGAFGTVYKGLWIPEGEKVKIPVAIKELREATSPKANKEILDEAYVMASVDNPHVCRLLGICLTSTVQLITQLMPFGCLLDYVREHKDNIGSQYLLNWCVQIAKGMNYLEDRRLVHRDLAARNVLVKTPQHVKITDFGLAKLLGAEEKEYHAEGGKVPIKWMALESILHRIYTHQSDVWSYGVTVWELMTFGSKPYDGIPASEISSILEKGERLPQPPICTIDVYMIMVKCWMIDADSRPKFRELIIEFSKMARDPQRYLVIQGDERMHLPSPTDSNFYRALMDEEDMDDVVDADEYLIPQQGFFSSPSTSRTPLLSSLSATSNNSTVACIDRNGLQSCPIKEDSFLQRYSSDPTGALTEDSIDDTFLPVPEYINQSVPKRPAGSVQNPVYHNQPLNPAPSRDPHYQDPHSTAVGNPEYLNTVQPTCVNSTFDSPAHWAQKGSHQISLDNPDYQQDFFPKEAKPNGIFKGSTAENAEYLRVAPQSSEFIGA
Chain of Fibroblast growth factor 10 (Homo sapiens) (O15520 whole entry, looked up): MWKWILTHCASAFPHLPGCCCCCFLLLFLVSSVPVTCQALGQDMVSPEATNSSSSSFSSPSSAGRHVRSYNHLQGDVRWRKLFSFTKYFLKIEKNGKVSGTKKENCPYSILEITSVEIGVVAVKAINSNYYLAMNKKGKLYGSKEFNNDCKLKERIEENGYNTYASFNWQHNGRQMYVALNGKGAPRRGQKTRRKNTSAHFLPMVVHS
Chain of Torsin-1A-interacting protein 1 (Homo sapiens) (Q5JTV8 whole entry, looked up): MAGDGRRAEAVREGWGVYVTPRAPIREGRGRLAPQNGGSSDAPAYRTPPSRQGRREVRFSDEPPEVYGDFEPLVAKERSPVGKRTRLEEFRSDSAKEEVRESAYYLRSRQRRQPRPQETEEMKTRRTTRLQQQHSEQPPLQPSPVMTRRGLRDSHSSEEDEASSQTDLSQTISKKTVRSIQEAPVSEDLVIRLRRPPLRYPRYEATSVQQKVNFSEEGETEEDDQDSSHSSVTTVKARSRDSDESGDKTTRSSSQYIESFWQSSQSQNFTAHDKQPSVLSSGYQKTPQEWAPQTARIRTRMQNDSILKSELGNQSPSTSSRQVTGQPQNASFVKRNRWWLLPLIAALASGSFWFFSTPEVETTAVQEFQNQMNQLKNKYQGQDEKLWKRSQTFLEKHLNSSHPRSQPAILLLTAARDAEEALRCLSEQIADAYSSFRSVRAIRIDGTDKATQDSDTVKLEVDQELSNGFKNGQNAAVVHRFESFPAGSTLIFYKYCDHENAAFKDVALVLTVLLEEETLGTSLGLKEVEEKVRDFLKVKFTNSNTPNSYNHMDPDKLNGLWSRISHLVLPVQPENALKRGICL
Chain of Dickkopf-related protein 1 (Homo sapiens) (O94907 whole entry, looked up): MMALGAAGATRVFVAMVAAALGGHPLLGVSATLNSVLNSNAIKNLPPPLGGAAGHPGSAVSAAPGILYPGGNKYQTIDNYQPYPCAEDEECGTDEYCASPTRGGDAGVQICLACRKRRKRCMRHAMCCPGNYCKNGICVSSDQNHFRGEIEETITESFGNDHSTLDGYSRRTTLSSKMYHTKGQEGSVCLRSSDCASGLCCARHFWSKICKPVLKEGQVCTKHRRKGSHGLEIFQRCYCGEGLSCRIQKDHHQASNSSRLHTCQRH
Chain of Left-right determination factor 2 (Homo sapiens) (O00292 whole entry, looked up): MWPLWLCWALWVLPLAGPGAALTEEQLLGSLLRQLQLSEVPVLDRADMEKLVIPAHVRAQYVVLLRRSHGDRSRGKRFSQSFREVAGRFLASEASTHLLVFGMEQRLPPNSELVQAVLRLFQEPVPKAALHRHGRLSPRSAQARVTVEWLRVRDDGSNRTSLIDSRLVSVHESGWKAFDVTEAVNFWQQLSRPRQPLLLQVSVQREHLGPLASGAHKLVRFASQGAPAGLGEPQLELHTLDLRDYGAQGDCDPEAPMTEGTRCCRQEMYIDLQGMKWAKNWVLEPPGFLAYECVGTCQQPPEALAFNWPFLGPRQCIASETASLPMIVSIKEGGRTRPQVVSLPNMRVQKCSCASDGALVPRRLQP
Chain of Alpha-bungarotoxin (Bungarus multicinctus) (P60615 whole entry, looked up): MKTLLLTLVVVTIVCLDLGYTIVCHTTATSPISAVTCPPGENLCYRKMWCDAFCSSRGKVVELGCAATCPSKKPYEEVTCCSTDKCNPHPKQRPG

As to `C=CCN1C(=O)[C@@]2(O[C@@H](CCO)[C@H]([Si](C)(C)c3ccc(OC)cc3)[C@H]2C)c2cc(N3C(=O)c4cccc5cccc3c45)ccc21`, the composite z-score is 1 in test [1]; -0.0284 in [2]; 0.392 in test [3]; 0.102 in [5]; 0.307 in test [6]; -0.232 in test [7]. Also, the composite z-score in test [8] was -0.189; in [9] it was -0.4; in test [10] it was 0.18; in [11], 0.515; in test [13], -0.144; in [14] it was 0.965. The composite z-score is 0.734 in [15]; -0.176 in test [16]; 0.123 in test [17]; 0.272 in test [18]; 0.201 in test [19]; 1.21 in [20]. In addition, the results for the z-score in test [4] and in [12] were -3.45 (inactive) and -5.15, respectively.

For `COc1ccc(C#Cc2ccc3c(c2)[C@]2(C(=O)N3)[C@H](c3ccc(O)cc3)N3[C@H](c4ccccc4)[C@H](c4ccccc4)OC(=O)[C@H]3[C@@H]2C(N)=O)cc1`, the composite z-score in test [1] was 0.348; in test [2], -0.0576; in [3] it was 0.698; in [5], -0.425; in test [6] it was -0.381; in test [7], -1.06. The composite z-score is -1.08 in test [8]; -0.67 in [9]; 0.227 in [10]; 0.53 in test [11]; -1.07 in test [13]; 0.0315 in test [14]. For the same compound, the composite z-score in test [15] is 1.03; in [16], -0.136; in test [17] it was 0.0735; in test [18], 0.482; in [19] it was -0.203; in [20] it was 0.997. The z-score in test [4] is 6.64 (inactive); in [12] it was -1.68.

Consider `COc1ccc([Si](C)(C)[C@@H]2[C@@H](CC(=O)N3CCC[C@H]3CO)O[C@]3(C(=O)N(Cc4ccc(N5CCC5=O)cc4)c4ccccc43)[C@H]2C)cc1`, for which the composite z-score in test [1] stood at 1.22; in test [2], 0.123; in test [3], 0.0655; in test [5], 0.61; in [6], 0.398; in test [7], 0.35. The composite z-score in test [8] is 0.489; in [9] it was 0.33; in test [10] it was 0.194; in [11], 0.196; in [13] it was 0.499; in test [14], 0.593. Further, the composite z-score in test [15] is 0.343; in [16], -0.124; in test [17] it was 0.257; in test [18], 0.241; in test [19], 0.303; in test [20], 0.428. The z-score in test [4] was -0.473 (inactive); in test [12], -1.96.

Turning to `C=C(/C(=C/C[C@H](OC(=O)c1ccncc1)c1cccc(OCCO)c1)c1cc(C(=O)OC)ccc1OC)C(C)C`, the composite z-score in test [1] is 0.903; in test [2], 0.235; in test [3], 0.569; in test [5] it was 0.493; in test [6] it was -0.129; in test [7], -0.763. Moreover, the composite z-score in test [8] was -0.127; in [9], -0.227; in test [10], 0.639; in test [11], 0.0251; in test [13], -0.107; in test [14], -0.193. Besides, the composite z-score was -0.808 in [15]; -0.169 in test [16]; -0.0035 in [17]; 0.0866 in test [18]; -0.142 in test [19]; 0.288 in [20]. Moreover, the figures for the z-score in [4] and in [12] were -1.63 (inactive) and -1.86, respectively.

For `[N-]=[N+]=NCc1ccccc1C[C@]1(C(=O)NCc2ccccc2)N=C(c2ccc(OCCCO)cc2)O[C@H]1c1ccccc1`, the composite z-score in test [1] was 1.01; in test [2], 1.51; in test [3] it was 1.28; in test [5] it was 0.19; in test [6], -0.516; in test [7], -0.864. Moreover, the composite z-score in [8] is -0.565; in test [9], -1.03; in test [10], 0.928; in test [11] it was 0.508; in test [13], -0.941; in test [14], 1.82. Besides, the composite z-score amounted to 1.36 in test [15]; 0.108 in test [16]; 0.23 in test [17]; 0.682 in test [18]; 1.31 in test [19]; 1.22 in test [20]. The z-score in [4] was 0.359 (inactive); in test [12] it was -1.95.

In the case of `O=C(NC1CC1)[C@@H]1c2ccccc2C(=O)N(Cc2ccccc2C(F)(F)F)[C@H]1c1ccc(CO)cc1`, the composite z-score turned out to be 0.271 in test [1]; 0.561 in test [2]; 0.341 in [3]; 0.554 in test [5]; 1.27 in test [6]; 0.388 in test [7]. The composite z-score was determined as 0.471 in test [8]; 0.113 in [9]; 0.708 in [10]; 1.06 in test [11]; 0.319 in [13]; 0.64 in [14]. Besides, the composite z-score was 0.585 in test [15]; -0.0977 in [16]; 0.172 in [17]; 0.0272 in test [18]; 0.714 in [19]; 0.353 in test [20]. Moreover, the values for the z-score in test [4] and in test [12] were -0.0246 (inactive) and -0.639, respectively.
